# Test system: HepG2
# Assay: GSK_TCMDC: Percent inhibition of human HepG2 cell line. Test compounds present at 10uM.
# Format: functional
row,Structure (SMILES),Inhibition [%]
1,C=C1N(C)c2cc([N+](=O)[O-])c(N)cc2C1(C)C,22
2,CCC(=Cc1cccc([N+](=O)[O-])c1)C(=O)NCC1CCN(c2nc3cc(OC)c(OC)cc3c(=N)[nH]2)CC1.Cl,25
3,O=C(Nc1ccc(F)cc1)c1nc2ccccc2nc1Cl,44
4,O=C(Nc1ccc(Cl)cc1)NC1CCN(CCCCCNC(=O)C2CC2c2ccc(Cl)c(Cl)c2)CC1 (stereo not drawn),51
5,CC(C)(C)c1cc(NC2CC2)nc(-c2ccccn2)n1,7
6,COc1ccc(Nc2nc(N/N=C/c3cc(Br)ccc3O)nc(Nc3ccc([N+](=O)[O-])cc3)n2)cc1,27
7,CCCCCCP(=O)(COc1ccc(CCN(CC(O)COc2cccc3[nH]c(C(N)=O)cc23)CC(O)COc2cccc3[nH]c(C(N)=O)cc23)cc1)OCCCC (stereo not drawn),0
8,COc1ccc2nccc([C@@H](O)CN3CCC(NCc4nc5ccc(F)cc5[nH]4)CC3)c2c1.O=C(O)C(=O)O,20
9,Cc1cc(N[C@@H](Cc2ccccc2)C(=O)NC2CCCC2)nc(NCCOc2ccccc2)n1.O=C(O)C(F)(F)F,40
10,COc1ccc(O)cc1Cc1cnc2nc(N)nc(N)c2c1C,67
11,Cc1cccc2nc(-c3cccc(-c4ccc(NC(=O)c5cnccc5C(F)(F)F)cc4)c3)[nH]c12,60
12,Cc1cc(Nc2ccc(O)cc2)nc2cccc(O)c12,22
13,CCOc1c(OC)ccc2c1CCN(CCN1CCC(CNC(=O)c3ccc(-c4ccc(C(F)(F)F)cc4)cc3)CC1)C2,54
